# The full list was thinned out, with the strongest signals kept by preference.
# B1: EULS2 M2 (Oryza sativa) (protein)
# chain: MVYCRANPNYAMTARNGAVVLAPANPKDEYQHWIKDMRWSTSIKDEEGYPAFALVNKATGQAIKHSLGQSHPVRLVPYNPEVMDESVLWTESRDVGNGFRCIRMVNNIYLNFDAFHGDKYHGGVRDGTDIVLWKLCEGDSQRWKIQPYYILEQKLISEEDLNSAVDHHHHHH
# Key:
# Assay in all cases: glycan array binding signal (z-score within array); higher = stronger binding
# Conditions in all cases: glycan notation: IUPAC condensed, linker removed
# [1] = target: Fuc(a1-2)Gal(b1-3)GlcNAc(b1-2)Man(a1-3)[Fuc(a1-2)Gal(b1-3)GlcNAc(b1-2)Man(a1-6)]Man(b1-4)GlcNAc(b1-4)GlcNAc
# Outline: (§1)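 Glycan array binding is given as a within-array Z-score, which can be read as non-binding when negative. The arrays, 3228 of them, came from the Consortium for Functional Glycomics database and were retained only where the protein sequence was available. Z-scores were averaged across arrays of the same protein sequence at different concentrations or buffers and across linkers.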
# [2] = target: Fuc(a1-2)Gal(b1-3)[Fuc(a1-4)]GlcNAc
# Outline: as §1
# [3] = target: Fuc(a1-2)Gal(b1-4)GlcNAc(b1-2)Man
# Outline: as §1
# [4] = target: Fuc(a1-2)Gal(b1-4)[Fuc(a1-3)]GlcNAc(b1-3)[Neu5Ac(a2-6)Gal(b1-4)GlcNAc(b1-6)]Gal(b1-4)Glc
# Outline: as §1
# [5] = target: Fuc(a1-3)[Gal(b1-4)]GlcNAc(b1-3)GalNAc
# Outline: as §1
# [6] = target: Fuc(a1-3)[Gal3S(b1-4)]GlcNAc6S
# Outline: as §1
# [7] = target: Gal(a1-3)Gal(b1-3)GlcNAc
# Outline: as §1
# [8] = target: Gal(a1-3)Gal(b1-3)[Fuc(a1-4)]GlcNAc(b1-2)Man(a1-3)[Gal(a1-3)Gal(b1-3)[Fuc(a1-4)]GlcNAc(b1-2)Man(a1-6)]Man(b1-4)GlcNAc(b1-4)GlcNAc
# Outline: as §1
# [9] = target: Gal(a1-3)GalNAc
# Outline: as §1
# [10] = target: Gal(a1-4)Gal(b1-4)Glc
# Outline: as §1
# [11] = target: Gal(b1-3)Gal(b1-4)GlcNAc
# Outline: as §1
# [12] = target: Gal(b1-3)GlcNAc(b1-3)Gal(b1-4)[Fuc(a1-3)]GlcNAc(b1-6)[Gal(b1-3)GlcNAc(b1-3)]Gal(b1-4)Glc
# Outline: as §1
# [13] = target: Gal(b1-3)[Fuc(a1-4)]GlcNAc(b1-3)Gal(b1-3)[Fuc(a1-4)]GlcNAc
# Outline: as §1
# [14] = target: Gal(b1-4)GlcNAc(b1-2)Man(a1-6)[GlcNAc(b1-2)Man(a1-3)]Man(b1-4)GlcNAc(b1-4)GlcNAc
# Outline: as §1
# [15] = target: Gal(b1-4)GlcNAc(b1-3)Gal(b1-4)GlcNAc
# Outline: as §1
# [16] = target: Gal(b1-4)GlcNAc(b1-3)Gal(b1-4)GlcNAc(b1-2)[Gal(b1-4)GlcNAc(b1-3)Gal(b1-4)GlcNAc(b1-6)]Man(a1-6)[Gal(b1-4)GlcNAc(b1-3)Gal(b1-4)GlcNAc(b1-2)Man(a1-3)]Man(b1-4)GlcNAc(b1-4)GlcNAc
# Outline: as §1
# [17] = target: Gal(b1-4)GlcNAc(b1-3)Gal(b1-4)GlcNAc(b1-2)[Gal(b1-4)GlcNAc(b1-3)Gal(b1-4)GlcNAc(b1-6)]Man(a1-6)[Gal(b1-4)GlcNAc(b1-3)Gal(b1-4)GlcNAc(b1-2)Man(a1-3)]Man(b1-4)GlcNAc(b1-4)[Fuc(a1-6)]GlcNAc
# Outline: as §1
# [18] = target: Gal(b1-4)GlcNAc(b1-3)Gal(b1-4)GlcNAc(b1-3)Gal(b1-4)GlcNAc(b1-2)Man(a1-3)[Gal(b1-4)GlcNAc(b1-3)Gal(b1-4)GlcNAc(b1-3)Gal(b1-4)GlcNAc(b1-2)Man(a1-6)]Man(b1-4)GlcNAc(b1-4)[Fuc(a1-6)]GlcNAc
# Outline: as §1
# [19] = target: Gal(b1-4)GlcNAc(b1-3)Gal(b1-4)GlcNAc(b1-3)Gal(b1-4)GlcNAc(b1-3)Gal(b1-4)GlcNAc(b1-3)Gal(b1-4)GlcNAc(b1-2)Man(a1-3)[Gal(b1-4)GlcNAc(b1-3)Gal(b1-4)GlcNAc(b1-3)Gal(b1-4)GlcNAc(b1-3)Gal(b1-4)GlcNAc(b1-3)Gal(b1-4)GlcNAc(b1-2)Man(a1-6)]Man(b1-4)GlcNAc(b1-4)GlcNAc
# Outline: as §1
# [20] = target: Gal(b1-4)GlcNAc(b1-3)Gal(b1-4)GlcNAc(b1-3)[Gal(b1-4)GlcNAc(b1-3)Gal(b1-4)GlcNAc(b1-6)]GalNAc
# Outline: as §1
# [21] = target: Gal(b1-4)GlcNAc(b1-3)[Fuc(a1-3)GlcNAc(b1-6)]Gal(b1-4)Glc
# Outline: as §1
# [22] = target: Gal(b1-4)GlcNAc(b1-6)[Gal(b1-3)]GalNAc
# Outline: as §1
# [23] = target: Gal3S(b1-3)GlcNAc
# Outline: as §1
# [24] = target: Gal3S(b1-3)[Fuc(a1-4)]GlcNAc
# Outline: as §1
# [25] = target: Gal3S(b1-4)[Fuc(a1-3)]Glc6S
# Outline: as §1
# [26] = target: Gal3S(b1-4)[Fuc(a1-3)]GlcNAc6S
# Outline: as §1
# [27] = target: Gal3S6S(b1-4)GlcNAc6S
# Outline: as §1
# [28] = target: Gal6P(b1-4)GlcNAc
# Outline: as §1
# [29] = target: Gal6S(b1-3)GlcNAc6S
# Outline: as §1
# [30] = target: Gal6S(b1-4)Glc6S
# Outline: as §1
binder,measurement,setting,value
B1,glycan array binding signal (z-score),[1],2.57
same,glycan array binding signal (z-score),[2],0.051
same,glycan array binding signal (z-score),[3],-0.221
same,glycan array binding signal (z-score),[4],-0.288
same,glycan array binding signal (z-score),[5],-0.239
same,glycan array binding signal (z-score),[6],0.046
same,glycan array binding signal (z-score),[7],6.13
same,glycan array binding signal (z-score),[8],0.228
same,glycan array binding signal (z-score),[9],-0.346
same,glycan array binding signal (z-score),[10],-0.552
same,glycan array binding signal (z-score),[11],-0.911
same,glycan array binding signal (z-score),[12],-0.897
same,glycan array binding signal (z-score),[13],-0.418
same,glycan array binding signal (z-score),[14],-0.086
same,glycan array binding signal (z-score),[15],0.298
same,glycan array binding signal (z-score),[16],1.3
same,glycan array binding signal (z-score),[17],0.142
same,glycan array binding signal (z-score),[18],-0.152
same,glycan array binding signal (z-score),[19],2.79
same,glycan array binding signal (z-score),[20],-0.129
same,glycan array binding signal (z-score),[21],-0.485
same,glycan array binding signal (z-score),[22],0.142
same,glycan array binding signal (z-score),[23],-0.359
same,glycan array binding signal (z-score),[24],-0.012
same,glycan array binding signal (z-score),[25],0.271
same,glycan array binding signal (z-score),[26],3.8
same,glycan array binding signal (z-score),[27],13.3
same,glycan array binding signal (z-score),[28],-0.418
same,glycan array binding signal (z-score),[29],4.18
same,glycan array binding signal (z-score),[30],4.74

# — the supplement of paper PMC8728848
